NPR1 antag – Natriuretic polypeptide receptor (hNpr1) antagonism - Primary qHTS; HEK293 hNpr1 GloSensor cGMP, ANP-stimulated luminescence; actives 1.6% (n = 76,000); Potency, µM (highest dose often 46.3 µM), for inactives: at the top dose activity change, negative = inhibition, most hits filed as inhibitors; calls by dose curve; also: nearly all actives have a fitted effect of over 60% in size
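Compound pre-incubated 30 min at room temperature on GloSensor-loaded HEK293 cells stably carrying hNpr1 and the pGS-40F cGMP biosensor. Stimulation uses hNppA at 0.1 nM final; luminescence is taken at baseline and 20 min post-agonist.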
SNCA expr inhib – Primary qHTS assay for inhibitors of alpha-synuclein gene (SNCA) expression; HEK-293 SNCA-luciferase knock-in, luminescence, 24 h; Potency, µM (top dose mostly 57.2 µM), for inactives: top-dose activity change, negative = inhibition, most hits filed as inhibitors; actives 0.17% (n = 140,000);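 also: plate controls were DMSO cells for no effect and cell-free wells for full effect; nearly all actives have a fitted effect of over 45% in size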
FLuc inh – Firefly luciferase inhibition profiling of diverse chemical library using quantitative high-throughput screening. purified P. pyralis luciferase, luminescence, biochemical. Potency, µM (titrated, usually from 115 µM), hits mostly inhibitors. actives 2.5% (n = 76,000); also: nearly all actives have a fitted effect of over 65% in size
Target sequence (P08659 whole entry, looked up): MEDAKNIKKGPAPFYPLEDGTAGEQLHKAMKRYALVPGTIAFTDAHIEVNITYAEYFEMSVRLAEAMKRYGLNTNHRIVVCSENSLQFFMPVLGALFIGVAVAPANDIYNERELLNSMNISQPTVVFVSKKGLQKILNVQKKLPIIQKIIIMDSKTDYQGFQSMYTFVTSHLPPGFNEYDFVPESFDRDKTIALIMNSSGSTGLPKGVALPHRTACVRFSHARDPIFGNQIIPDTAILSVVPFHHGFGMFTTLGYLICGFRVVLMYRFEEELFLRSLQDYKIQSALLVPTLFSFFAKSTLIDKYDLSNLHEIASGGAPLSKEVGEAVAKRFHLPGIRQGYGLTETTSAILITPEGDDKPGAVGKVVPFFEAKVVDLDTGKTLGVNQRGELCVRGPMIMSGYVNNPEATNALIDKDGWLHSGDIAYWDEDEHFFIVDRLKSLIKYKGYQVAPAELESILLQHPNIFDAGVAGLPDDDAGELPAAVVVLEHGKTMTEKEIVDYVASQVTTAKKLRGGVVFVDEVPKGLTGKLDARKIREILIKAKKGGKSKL
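FLuc 10nM, D-luciferin 10uM, ATP 10uM, Mg acetate 10mM, Tris acetate pH 7.5, Tween/BSA; cpd qHTS; enzyme added last; CCD luminescence.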
3T3 cytotox – Cytotoxic Profiling in NIH 3T3 Cell Line of Diverse Libraries Using Quantitative High-Throughput Screening. NIH 3T3 viability, CellTiter-Glo ATP luminescence, 48-72 h. Potency, µM (titrated, usually from 96.7 µM), for the others: at the highest dose activity change, negative = cytotoxicity, most hits filed as inhibitors. actives 4.3% (n = 94,000); also: nearly all actives have a fitted effect of over 55% in size
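Cytotoxicity is measured as loss of cellular ATP: NIH 3T3 cells (400/well) are exposed to compound for 48 or 72 hr at 37 °C, then CellTiter-Glo luminescence is imaged after 10 min at room temperature.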
HEK293 tox – Cytotoxic Profiling in HEK 293 Cell Line of Diverse Libraries Using Quantitative High-Throughput Screening; HEK 293 viability, ATP luminescence (CellTiter-Glo), 48-72 h; Potency, µM (highest dose often 115 µM), inactives show at the highest dose activity change, negative = cytotoxicity, hits mostly inhibitors; actives 6.6% (n = 94,000); AID 1345083, 2018; also: nearly all actives have a fitted effect of over 60% in size
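Pintool-delivered compounds were incubated with HEK 293 cells (250 cells/well) at 37 degree Celsius for 48 or 72 hr. ATP-dependent luminescence (CellTiter-Glo) then reported remaining viable cells.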
HEK293 viab – GF-AFC viability counterscreen for inhibitors of alpha-synuclein gene (SNCA) expression. AID 1671193, 2021. Potency, µM (titrated, usually from 57.1 µM), without a hit: at the top dose activity change, negative = cytotoxicity, hits mostly cytotoxic. actives 0.12% (n = 150,000). HEK-293-SNCA-luc viability, GF-AFC fluorescence, 24 h;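 also: 0% = DMSO-treated cells and -100% = medium-only wells without cells; nearly all actives have a fitted effect of over 30% in size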
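Cytotoxicity counterscreen: after 24 h compound treatment of genome-edited SNCA-luciferase HEK-293 cells, live-cell protease substrate GF-AFC read by fluorescence after 30 min; activity scaled between DMSO (0%) and medium-only (-100%), curves Hill-fitted.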
An asterisk follows results filed as active; i = inactive; ? = inconclusive; . = no result shown; ! = repeats disagree; [ ] = another dose, or the depositor's remark. Rows were chosen to be rich in hits. Some 7.4% of all compounds tested hit in one or more screens of this group. Unless noted, calls follow the shape of the dose curve; as a rule, active = well fitted curve in the direction sought with a large enough effect; inconclusive = small, poorly fitted or top-dose-only effect, or another doubt; inactive = no such curve, though single readings can be large; an effect the other way counts as inactive or inconclusive. Unless noted, % is scaled to controls: 0 for no effect and ±100 for the full control effect; potency is read from the fitted curve at half-maximal effect.

SMILES	NPR1 antag	SNCA expr inhib	FLuc inh	3T3 cytotox	HEK293 tox	HEK293 viab
Cc1nnc2ccc(N3CCN(C(=O)c4cccnc4)CC3)nn12	.	.	.	-11%[138 µM]	-1%[172 µM]	.
CC#CCn1cc2c3c(cccc31)[C@H](CC(C)C)N[C@H](C(=O)NCc1ccco1)C2	-10%[70.6 µM]	-24%[87.6 µM]	i	89µM*	?	-14%[87.6 µM]
COCCCn1c(=O)c(C(=O)NCCc2ccc(Cl)cc2)nc2cccnc21	.	-20%	.	-19%	?	3%
COc1ccc(F)cc1-c1ccc(CN2CCC(N[S+](=O)([O-])c3ccc(C)cc3)C2)cc1 (stereo not given)	.	.	.	28µM*	32µM*	.
CN1CCN(c2ncnc3sc4c(c23)CCNC4)CC1	1%	?	i	?	?	-10%
CCC(=O)N1CCc2ccc(C(=O)NC3CC3)cc21	2%	3%	i	4%	-5%	-8%
CC(=O)NCC(=O)N1CCCC(n2cc(-c3nc(-c4ccccc4)no3)nn2)C1 (stereo not given)	-10%	72%	35µM*	-18%	-23%	6%
CC1=NS(=O)(=O)N(Cc2ccccc2)C=C1C(=O)OCc1nc(-c2ccccc2)no1	0%	-28%	i	?	?	2%
COc1ccc(CNC2CN(C(=O)OC(C)(C)C)C2)cc1	.	-12%	.	-11%	5%	0%
CC(C)(Oc1nn(CC2CCOCC2)c2ccccc12)C(=O)NCCc1ccccc1	-10%[70.6 µM]	-7%[87.6 µM]	i	?	100µM*	-22%[87.6 µM]
O=C(COc1ccccc1)N1CCOCC12CCN(Cc1ccccc1)CC2	3%[70.6 µM]	?	i	?	45µM*	-22%[87.6 µM]
COc1ccc(C(=O)N2CCC3(CC2)OC(=O)N(Cc2ccc(O)cc2)C3(C)c2ccccc2)cc1 (stereo not given)	-10%	-5%	i	?	?	-23%
CCN1C[C@H]2COc3cc(OC)ccc3[C@H]2N(C(=O)COc2ccccc2)CCC1=O	.	.	.	?	2%	.
COC[C@@H]1[C@H](C(=O)NCc2ccccc2OC)CCC(=O)N1C	.	5%	.	2%	i	1%
CNC(=O)CCn1ncc2cc(OCc3ccccc3-c3ccc(F)c(Cl)c3)ccc21	?	?	?	79µM*	100µM*	?
CN(C)C(=O)C1CCN(Cc2ccccc2-c2cccnc2)CC1	.	-3%[87.6 µM]	.	-5%[138 µM]	-7%[172 µM]	3%[12.5 µM]
Cc1noc(C)c1[S+](=O)([O-])N1CCCN(c2ccc3nnc(-c4ccccc4)n3n2)CC1	.	.	.	-30%	79µM*	.
COc1ccc(Cn2c(=O)c(C(=O)NCc3ccccc3)nc3cccnc32)cc1	.	31%	.	?	?	-5%
CC1(c2ccccc2)N(Cc2ccccc2)C(=O)OC12CCN(C(=O)CN1CCOCC1)CC2 (stereo not given)	-5%	1%	i	14µM*	4%	5%
COc1ccccc1Oc1ncccc1CNC(=O)Nc1cccc(C#N)c1	4%	-21%	i	32µM*	?	-3%
CN1CCC2(C1)CN(CC1CCOCC1)c1ccc(C(=O)Nc3ccccc3)cc12 (stereo not given)	-15%[70.6 µM]	?	50µM*	?	100µM*	-7%[87.6 µM]
CC1(C)[C@H]2CC[C@@H](CN[S+](=O)([O-])c3ccccc3)[C@@H]1C2	-26%[70.6 µM]	-29%[87.6 µM]	i	?	79µM*	1%[87.6 µM]
CCc1nc2c(c(-c3ccc(Cl)cc3)n1)CN(Cc1cccc(OC)c1)CC2	7%	-9%	i	13µM*	?	4%
COc1cccc(CNC(=O)c2cn3cc(-c4cccc(C(F)(F)F)c4)sc3n2)c1	.	-3%	.	-9%	?	-11%
COc1cccc(C(=O)NC2CCCN(Cc3ccc(-c4cccc(OC)c4)cc3)C2)c1 (stereo not given)	.	-5%	.	25µM*	32µM*	?
SMILES	NPR1 antag	SNCA expr inhib	FLuc inh	3T3 cytotox	HEK293 tox	HEK293 viab
Cc1cn2nc(C(=O)Nc3ccc(OC(F)(F)F)cc3)cc2c(N2CCSCC2)n1	4%	9%	i	?	?	7%
Cc1nn2c(c1-c1ccccc1N1CCCC1)N(C(=O)C1CCOCC1)CCC2	-2%[70.6 µM]	?	i	?	100µM*	2%[87.6 µM]
Cc1ccc(-c2cc(N3CCCN(C(=O)c4sccc4C)CC3)n[nH]2)cc1C	-20%	37%	?	?	?	-9%
O=C(CN1Cc2nc(Nc3ccc(C(F)(F)F)cc3)ccc2OCC1=O)N1CCCC1	-16%[70.6 µM]	?	i	50µM*	79µM*	?
Cn1ncc2c(C(=O)N3CCN(c4ncccn4)CC3)cc(-c3ccccc3)nc21	.	-19%	.	-25%	?	0%
O=C(C[C@@H]1CCNC[C@@H]1Cc1cc(CC2CCCCC2)on1)N1CCC(Cc2ccccc2)CC1	-2%	-13%	i	25µM*	?	-1%
COc1ccc2[nH]c3c(c2c1)CCNC31CCN(Cc2ccc(C)o2)CC1	-8%	?	i	?	?	-1%[12.5 µM]
O=C(NCc1cccc(F)c1)C1CCN(C(=O)c2ncn3c2COC(c2ccccc2)C3)CC1 (stereo not given)	-5%	68%	5µM*	-18%	?	?
O=C(NC1CCN(Cc2ccccc2)CC1)c1cccc2c1CCN2C(=O)c1ccccc1	-28%	15%	i	?	40µM*	-21%
Cc1ccc(CN2CCC3(CC2)Cc2ccccc2CNC3=O)cc1	.	13%	.	?	?	-6%
COc1ccc(C(=O)N2CCN(Cc3ccccc3-c3ccccc3F)CC2)cc1	.	-3%	.	?	?	-12%[12.5 µM]
C=CCN(C)C(=O)[C@@H]1Cc2cn(Cc3nccn3C)c3cccc(c23)[C@H](CC(C)C)N1	4%[70.6 µM]	-14%[87.6 µM]	i	?	100µM*	-5%[87.6 µM]
COc1ccc(CN2CCc3nc(C(=O)NCc4cccc(F)c4)oc3CC2)cc1	-29%[70.6 µM]	-5%[87.6 µM]	i	?	?	-7%[87.6 µM]
COc1ccc(Cn2c3c(c(=O)n2Cc2ccccc2)CCN(C(=O)c2nc4ccccc4[nH]2)C3)cc1	-20%	-15%	i	20µM*	?	?
O=C(NCc1ccc(F)cc1F)c1ccc(N2CC3CC(C2)[C@H]2CCCC(=O)N2C3)nc1 (stereo not given in full)	3%	-5%	i	28µM*	-2%	0%
O=C(c1cccs1)N1CCCN(c2cc(-c3ccc(Cl)cc3)[nH]n2)CC1	?	-27%	?	?	45µM*	-4%
CC(C)c1ccccc1NC(=O)Cn1ccn2nc3c(c2c1=O)CCCCC3	-3%	-6%	i	?	40µM*	1%

Screening data from PubChem BioAssay.
